Results: PubChem BioAssay (Tox21)
Results filed as inconclusive are left out. Active and inactive are the calls of the source. Unless noted, calls come from the whole dose curve; as a rule, active = well fitted curve in the direction sought with a large enough effect in the repeat runs; inconclusive = weak or mixed curves; inactive = no such curve, though single readings can be large; an effect the other way counts as inactive or inconclusive.

Key:
[1] = qHTS assay for small molecules that induce genotoxicity in human embryonic kidney cells expressing luciferase-tagged ATAD5 (AID 651632); note: nearly all actives have a fitted effect of over 15% in size
In short: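 A rise in luciferase signal from ATAD5-tagged HEK293T cells marks genetic stress. Cells were exposed to compounds for 16 hr at 37C, 5% CO2, then luciferase was quantified after a 30 min room-temperature incubation with Amplite.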

[2] = qHTS assay for small molecule agonists of the p53 signaling pathway - cell viability (AID 651633; calls by dose curve;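 note: p53RE-bla HCT reporter cells with a stable beta-lactamase p53 reporter; series mostly up to about 83 µM; nearly all actives have a fitted effect of over 30% in size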)
In short: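 Viability counter-read: CellTiter-Glo luminescence (30 min, room temperature) in the same p53RE-bla plates. These plates had been exposed to compounds for 16 h at 37 C.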

[3] = qHTS assay for small molecules that induce genotoxicity in human embryonic kidney cells expressing luciferase-tagged ATAD5 - cell viability (AID 651634; calls by dose curve; note: nearly all actives have a fitted effect of over 25% in size)
In short: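 Cytotoxicity counter-readout: after 15.5 hr compound treatment at 37C, live-cell protease activity in ATAD5-luciferase HEK293T cells measured by CellTiter-Fluor fluorescence, 30 min development at 37C.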

[4] = qHTS assay for small molecule disruptors of the mitochondrial membrane potential - cell viability (AID 720634; calls by dose curve;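 note: human HepG2 liver cancer cells; series mostly up to about 83 µM; nearly all actives have a fitted effect of over 20% in size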)
In short: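 Cytotoxicity was quantified from ATP content by CellTiter-Glo luminescence in the same wells as the MMP dye read-out. HepG2 (2,000 cells/well) were plated overnight and exposed to compounds for 1 hr at 37 C.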

[5] = qHTS assay to test for compound auto fluorescence at 590 nm (red) in HepG2 cells (AID 720674)
In short: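 We screened compounds on adherent HepG2 cells, incubating them for an hour at 37 C in 5% CO2 before reading emission at 590 nm under 540 nm excitation; values reflect equivalence to Rose Bengal sodium fluorescence.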

[6] = qHTS assay to test for compound auto fluorescence at 535 nm (green) in HepG2 cells (AID 720675)
[7] = qHTS assay to test for compound auto fluorescence at 460 nm (blue) in HEK293 cells (AID 720678)
In short: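 Cells were seeded and left to adhere for 4-5 hr at 37C. Compounds were then pin-transferred. After an overnight incubation at 37C under 5% CO2, intrinsic fluorescence at 405/460 nm was measured and referenced to triamterene.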

[8] = qHTS assay to test for compound auto fluorescence at 590 nm (red) in HEK293 cells (AID 720679)
In short: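 Each well held 2,000 HEK293 cells in medium containing 10% dialyzed FBS. Following 4-5 hr attachment at 37C, 23 nL test compound or DMSO was added; plates sat overnight, and red fluorescence (540/590nm) was recorded.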

[9] = qHTS assay to test for compound auto fluorescence at 535 nm (green) in HEK293 cells (AID 720680)
[10] = qHTS assay to test for compound auto fluorescence at 460 nm (blue) in HEK293 cell free culture (AID 720681)
In short: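 Blue fluorescence (Ex 405/Em 460 nm, triamterene-equivalent) was read immediately after pin transfer of compound or DMSO into medium (DMEM, 10% FBS) without cells.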

[11] = qHTS assay to test for compound auto fluorescence at 590 nm (red) in HEK293 cell free culture (AID 720683)
In short: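 Red-channel autofluorescence of compounds in culture medium (DMEM, 10% FBS), no cells, measured at 540/590 nm. Rose Bengal sodium is the reference fluorophore for equivalence.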

[12] = qHTS assay to test for compound auto fluorescence at 590 nm (red) in HepG2 cell free culture (AID 720684)
In short: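 No cells present: MEM + 10% FBS only. Compound pinned in, red label read (540/590 nm). Activity = fluorescence equivalent to Rose Bengal sodium.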

[13] = qHTS assay to test for compound auto fluorescence at 460 nm (blue) in HepG2 cell free culture (AID 720685)
In short: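 Cell-free plates of MEM plus 10% FBS received 23 nL compound or DMSO vehicle; blue-channel (405/460 nm) intensity scored against triamterene as reference fluorophore.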

[14] = qHTS assay to test for compound auto fluorescence at 535 nm (green) in HepG2 cell free culture (AID 720686)
[15] = qHTS assay to test for compound auto fluorescence at 460 nm (blue) in HepG2 cells (AID 720687)
In short: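 Blue-channel autofluorescence (Ex/Em 405/460 nm, triamterene-equivalent) was measured after 1 hr compound exposure at 37 C, 5% CO2. Cells were HepG2, plated overnight at 37 C in MEM plus 10% FBS.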

[16] = target: Glucocorticoid receptor (Homo sapiens) (UniProt P04150); experiment: qHTS assay to identify small molecule antagonists of the glucocorticoid receptor (GR) signaling pathway (AID 720692; active = well fitted inhibition curve with a large enough effect in the signal ratio in the repeat runs, not every such curve was filed as active; the % refers to the signal ratio)
Glucocorticoid receptor (Homo sapiens), sequence (P04150 whole entry, looked up): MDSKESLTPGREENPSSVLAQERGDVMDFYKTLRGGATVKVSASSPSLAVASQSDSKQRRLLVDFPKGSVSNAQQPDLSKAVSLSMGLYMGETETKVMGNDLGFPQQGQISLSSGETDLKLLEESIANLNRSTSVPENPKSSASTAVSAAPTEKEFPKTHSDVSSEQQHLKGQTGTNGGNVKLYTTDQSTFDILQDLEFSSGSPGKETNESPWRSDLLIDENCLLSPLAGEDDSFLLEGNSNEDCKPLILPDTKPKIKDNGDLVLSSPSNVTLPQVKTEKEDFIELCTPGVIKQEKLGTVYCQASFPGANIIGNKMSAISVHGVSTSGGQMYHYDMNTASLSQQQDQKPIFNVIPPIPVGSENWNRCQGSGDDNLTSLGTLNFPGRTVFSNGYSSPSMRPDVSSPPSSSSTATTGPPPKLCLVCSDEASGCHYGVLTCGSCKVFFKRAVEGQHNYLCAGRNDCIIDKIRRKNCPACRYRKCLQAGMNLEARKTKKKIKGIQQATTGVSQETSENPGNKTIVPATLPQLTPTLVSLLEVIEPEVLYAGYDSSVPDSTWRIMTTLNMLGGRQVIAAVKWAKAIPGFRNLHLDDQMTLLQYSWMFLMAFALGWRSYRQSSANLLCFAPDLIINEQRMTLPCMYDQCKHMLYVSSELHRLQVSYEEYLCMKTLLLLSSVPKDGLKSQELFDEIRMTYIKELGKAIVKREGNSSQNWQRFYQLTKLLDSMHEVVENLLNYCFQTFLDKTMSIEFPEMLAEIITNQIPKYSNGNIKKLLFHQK
In short: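 Inhibition of dexamethasone-driven (5 nM final) beta-lactamase expression was measured in GRE-reporter HeLa cells over 18 h at 37C. Fluorescence was read after 2 h with the B/G FRET substrate at room temperature.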

[17] = qHTS assay to test for compound auto fluorescence at 535 nm (green) in HEK293 cell free culture (AID 720682)
In short: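 Green-channel intensity (Ex/Em 485/535 nm) was recorded from compound-treated wells containing only DMEM with 10% FBS. Fluorescein provided the equivalency standard.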

[18] = target: Glucocorticoid receptor (Homo sapiens) (UniProt P04150); experiment: qHTS assay to identify small molecule agonists of the glucocorticoid receptor (GR) signaling pathway (AID 720691; active = well fitted activation curve with a large enough effect in the signal ratio in the repeat runs, not every such curve was filed as active; the % refers to the signal ratio)
In short: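 Agonist-mode qHTS in HeLa cells stably expressing a glucocorticoid-response-element beta-lactamase reporter. Fluorescence intensity read with FRET substrate (2 h, room temperature) after 18 h compound treatment at 37 C.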

[19] = qHTS assay for small molecule disruptors of the mitochondrial membrane potential (AID 720635)
In short: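 Mitochondrial membrane potential tracked with Mito-MPS dye, red aggregates (ex 540/em 590 nm) against green monomers (ex 490/em 535 nm). Compound treatment 1 hr at 37C, dye 30 min in HepG2.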
% is set by controls: 0 for no effect and ±100 for the full control effect.

CCOC(=O)CCl
inactive: outcome [1] | Potency [2] | Potency [3] | Potency [4] | outcome [5] | outcome [6] | outcome [7] | outcome [8] | outcome [9] | outcome [10] | outcome [11] | outcome [12] | outcome [13] | outcome [14] | outcome [15] | Potency [16]

CON(C)C(=O)Nc1ccc(Br)c(Cl)c1
inactive: outcome [1] | Potency [2] | Potency [3] | outcome [5] | outcome [6] | outcome [7] | outcome [8] | outcome [9] | outcome [10] | outcome [17] | outcome [11] | outcome [12] | outcome [13] | outcome [15] | Potency [18]

BrCC1CO1 (stereo unspecified)
inactive: outcome [1] | Potency [2] | Potency [3] | Potency [4] | outcome [5] | outcome [6] | outcome [7] | outcome [8] | outcome [9] | outcome [10] | outcome [17] | outcome [11] | outcome [12] | outcome [13] | outcome [14] | outcome [15] | Potency [16]

CCOP(=S)(OCC)SCCl
inactive: outcome [1] | Potency [2] | Potency [4] | Potency [19] | outcome [5] | outcome [6] | outcome [7] | outcome [8] | outcome [9] | outcome [10] | outcome [17] | outcome [11] | outcome [12] | outcome [13] | outcome [15] | Potency [18] | Potency [16]

C=CCN1CC[C@]23CCCC[C@H]2[C@H]1Cc1ccc(O)cc13
inactive: outcome [1] | Potency [2] | Potency [3] | outcome [5] | outcome [6] | outcome [7] | outcome [8] | outcome [9] | outcome [10] | outcome [11] | outcome [12] | outcome [13] | outcome [14] | outcome [15] | Potency [18]

O=[N+]([O-])c1cccc(CCl)c1
inactive: Potency [2] | Potency [3] | Potency [4] | outcome [5] | outcome [6] | outcome [7] | outcome [8] | outcome [10] | outcome [11] | outcome [12] | outcome [13] | outcome [15] | Potency [18] | Potency [16]

CNC(=O)Oc1cc(C)c(N(C)C)c(C)c1
inactive: outcome [1] | Potency [2] | Potency [4] | outcome [5] | outcome [6] | outcome [7] | outcome [8] | outcome [9] | outcome [10] | outcome [17] | outcome [11] | outcome [12] | outcome [13] | outcome [14] | outcome [15] | Potency [18] | Potency [16]

C[C@@H](N)[C@@H](O)c1ccccc1
inactive: Potency [4] | Potency [19] | fluorescence, relative to Rose Bengal [5] -0.248% [at 18.6 µM] | fluorescence, % of fluorescein control [6] -0.0859% [at 18.6 µM] | fluorescence, % of triamterene [7] 0.0027% [at 18.6 µM] | fluorescence, % of fluorescent control [8] -0.083% [at 18.6 µM] | fluorescence, % of fluorescein [9] 0.072% [at 18.6 µM] | fluorescence, % of fluorescent control [10] -0.0641% [at 18.6 µM] | activity change [17] -0.0136% [at 18.6 µM] | fluorescence, % of fluorescent control [11] 0.0965% [at 18.6 µM] | fluorescence, % of Rose Bengal [12] 0.843% [at 18.6 µM] | fluorescence, % of fluorescent control [13] -0.105% [at 18.6 µM] | fluorescence, % of fluorescein control [14] 0.0244% [at 18.6 µM] | fluorescence, % of fluorescent control [15] -0.0421% [at 18.6 µM] | Potency [18] | Potency [16]

CCNc1nc(Cl)nc(NC(C)(C)C)n1
inactive: outcome [1] | Potency [2] | Potency [3] | Potency [4] | outcome [5] | outcome [6] | outcome [7] | outcome [8] | outcome [9] | outcome [10] | outcome [11] | outcome [12] | outcome [13] | outcome [14] | outcome [15] | Potency [18]

CCN[C@H](C)Cc1cccc(C(F)(F)F)c1
inactive: outcome [1] | Potency [2] | Potency [3] | Potency [4] | outcome [5] | outcome [6] | outcome [7] | outcome [8] | outcome [10] | outcome [17] | outcome [11] | outcome [12] | outcome [13] | outcome [14] | outcome [15] | Potency [18] | Potency [16]

CC(O)CCl (stereo unspecified)
inactive: outcome [1] | Potency [2] | Potency [3] | Potency [4] | outcome [5] | outcome [6] | outcome [7] | outcome [8] | outcome [10] | outcome [17] | outcome [11] | outcome [12] | outcome [13] | outcome [14] | outcome [15] | Potency [18] | Potency [16]

CCC(=O)c1ccc(Cl)cc1
inactive: outcome [1] | Potency [3] | Potency [4] | outcome [5] | outcome [6] | outcome [7] | outcome [8] | outcome [9] | outcome [10] | outcome [17] | outcome [11] | outcome [12] | outcome [13] | outcome [14] | outcome [15] | Potency [18] | Potency [16]

CCCC(C)C1(CC)C(=O)N=C(S)NC1=O (stereo unspecified)
inactive: Potency [2] | Potency [4] | Potency [19] | outcome [5] | outcome [6] | outcome [7] | outcome [8] | outcome [9] | outcome [10] | outcome [17] | outcome [11] | outcome [12] | outcome [13] | outcome [14] | outcome [15] | Potency [16]

NNC(N)=O
inactive: outcome [1] | Potency [2] | Potency [3] | Potency [4] | outcome [5] | outcome [6] | outcome [7] | outcome [8] | outcome [10] | outcome [11] | outcome [13] | outcome [14] | outcome [15] | Potency [18]

C=C(C)[C@H]1CN[C@H](C(=O)O)[C@H]1CC(=O)O
inactive: outcome [1] | Potency [2] | Potency [4] | outcome [5] | outcome [6] | outcome [7] | outcome [8] | outcome [9] | outcome [10] | outcome [17] | outcome [11] | outcome [12] | outcome [13] | outcome [14] | outcome [15] | Potency [18] | Potency [16]
